Measurements as given in PubChem BioAssay AID485358 (National Center for Advancing Translational Sciences (NCATS), 2010).
About 1,800 (0.53%) of roughly 340,000 compounds were called active.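 Rule for the calls: active = activation over 3 SD above normal in the single-dose calcium agonist read (cut at about 30% in these data); inactive = the rest.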 The full list was thinned out, with actives kept by preference.

Target: D(2) dopamine receptor (Homo sapiens) (UniProt P14416)
Assay: HTS Assay for Allosteric Agonists of the Human D2 Dopamine Receptor: Primary Screen for Agonists; note: 0% is about no effect
Conditions: HEK293 T-REx D2 cells, calcium flux agonist mode; at 2 µM; stronger effect = higher value
Description: NIH Chemical Genomics Center [NCGC] NIH Molecular Libraries Probe Centers Network [MLPCN] MLPCN Grant: NS064831-01 Assay Submitter (PI): David Sibley Dopamine receptors (DARs) are involved in the etiology and/or therapy of a number of neuropsychiatric and endocrine disorders. For instance, all receptor-based antiparkinsonian drugs work via stimulating the D2 DAR subtype whereas all FDA-approved antipsychotic agents are antagonists of this receptor. […] There are three different types of allosteric modulators that we are seeking, two of which will stimulate or augment receptor signaling, allosteric agonists and potentiators, while the third, allosteric antagonists, will attenuate receptor signaling. The present primary screening assay measures compound agonism by tracking calcium flux in a […], inducible Hek293 Trex D2 cell line.
Freshly passaged cells are plated in 1536 well black, clear bottom plates at a density of 4000 cells/well in 3 ul of complete media containing 1x tetracycline inducer. After an overnight incubation at […] in 5% CO2, cells are loaded with 2 ul of the no wash Calcium Assay Kit (ABD Bioquest) and incubated at room temperature for 30 to 90 minutes. Agonist read: A 10 cycle (1 second/cycle) baseline measurement is taken and then the FDSS online 1536 pintool delivers 23 nl of compound library (as well as dopamine controls) to the plate. The plate is measured for kinetically at 1 cycle/sec for 180 seconds and is considered to be the agonist portion of the assay (eg, compounds which activate a positive calcium response during this portion are flagged as potential agonists). Following the 180 second read, 1 ul of either an EC20 (positive modulation assay) or EC80 (negative modulation assay) is delivered by an onboard pipette head. Measurements are taken kinetically for an additional 180 seconds.

D(2) dopamine receptor (Homo sapiens), sequence (P14416 whole entry, looked up): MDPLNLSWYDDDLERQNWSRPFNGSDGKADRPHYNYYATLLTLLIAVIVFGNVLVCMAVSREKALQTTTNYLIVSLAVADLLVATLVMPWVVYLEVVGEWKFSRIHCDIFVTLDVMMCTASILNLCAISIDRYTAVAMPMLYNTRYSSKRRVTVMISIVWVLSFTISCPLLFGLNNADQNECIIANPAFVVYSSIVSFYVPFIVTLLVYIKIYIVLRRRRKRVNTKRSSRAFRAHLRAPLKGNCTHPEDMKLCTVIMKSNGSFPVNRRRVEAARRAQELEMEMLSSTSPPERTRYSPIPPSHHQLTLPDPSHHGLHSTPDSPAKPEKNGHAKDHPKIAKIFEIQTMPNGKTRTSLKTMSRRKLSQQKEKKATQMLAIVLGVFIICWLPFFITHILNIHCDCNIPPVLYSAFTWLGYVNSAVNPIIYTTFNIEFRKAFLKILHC

Row | Compound | activation
1 | Cc1ccc(-n2c(SCC(=O)Nc3cccc(F)c3)nc3c(oc4ccccc43)c2=O)cc1C | 2.59% (inactive)
2 | CC1CCN(S(=O)(=O)c2ccc3c(c2)N(CC(=O)NCc2ccccc2Cl)C(=O)CO3)CC1 | -0.934% (inactive)
3 | CC(C)S(=O)(=O)c1oc(-c2ccc(F)cc2)nc1S(=O)(=O)c1ccc(F)cc1 | 6.9% (inactive)
4 | CCOC(=O)C1CCCN(C(=O)c2ccc3c(c2)sc2nc(-c4ccc(CC)cc4)cn23)C1 (centres undefined) | 4.91% (inactive)
5 | CC(C(=O)N(C)CC(=O)Nc1ccccc1C(F)(F)F)N1C(=O)c2ccccc2C1=O (centres undefined) | -0.167% (inactive)
6 | Cn1c2ccccc2c2c(C(=O)N3CCN(c4ccc(F)cc4)CC3)cn(C3CCCC3)c(=O)c21 | 0.715% (inactive)
7 | CC(C(=O)O)N1C(=O)c2cccc3cccc1c23 (centres undefined) | 0.197% (inactive)
8 | O=C(NCc1ccccc1)C1CCN(S(=O)(=O)c2ccc3[nH]c(=O)ccc3c2)CC1 | -1.06% (inactive)
9 | CC(C)(C)C(=O)OCc1nc(-c2ccc(O)c(O)c2)cs1 | 73.8% (active)
10 | CCc1ccc(Sc2cc(C(=O)NCCCOC(C)C)c3ccccc3n2)cc1 | 0.0547% (inactive)
11 | CCc1ccc2oc(-c3ccc(N)cc3)nc2c1 | 0.79% (inactive)
12 | Cc1nc2c(c(=O)n1Cc1ccco1)c1nc3ccccc3nc1n2Cc1ccccc1 | -0.619% (inactive)
13 | CC(C)c1ccc(OCC(O)Cn2cnc3ccccc32)cc1 (centres undefined) | 1.03% (inactive)
14 | Cc1ccc(C)c(N2CCN(C(=O)Cn3nc(C)c4sc5ccccc5c4c3=O)CC2)c1 | -0.843% (inactive)
15 | CCn1cc(C(=O)N2CCN(C3CCCCC3)CC2)c2cc(OC)c(OC)cc2c1=O | 0.186% (inactive)
16 | Cn1c(=O)c2sccc2n2c(CCC(=O)NCc3ccccc3Cl)nnc12 | -0.258% (inactive)
17 | O=C(COc1coc(CN2CCN(c3ccccc3)CC2)cc1=O)Nc1ccccc1F | 45.8% (active)
18 | COc1cc(NC(=O)c2nc3ccccc3nc2C)cc(OC)c1OC | 0.0893% (inactive)
19 | CCN(CC)c1ccc(NC(=O)CN2CCN(c3ccccn3)CC2)cc1 | 26.5% (inactive)
20 | COc1ccc(CCn2cc3c(c2-c2ccc(Br)cc2)c(=O)n(C)c(=O)n3C)cc1OC | -0.343% (inactive)
21 | COc1ccc(OCCCn2cccc2/C=C2/C(=N)N3OC(C)=CC3=NC2=O)cc1 | -1.02% (inactive)
22 | Cc1ccc(-c2cn3c(n2)sc2cc(C(=O)NCCCc4ccccc4)ccc23)cc1 | 1.23% (inactive)
23 | COc1ccccc1OCC(=O)Nc1nnc2n1CCS2 | -1.11% (inactive)

Row | Compound | activation
24 | O=C(NCc1ccccc1Cl)c1ccc2c(=O)n(CC3CCCO3)c(=S)[nH]c2c1 (centres undefined) | -2.85% (inactive)
25 | O=C(/C=C/c1cn(CC(O)CN2CCc3ccccc32)c2ccccc12)c1ccc(Br)cc1 (centres undefined) | 2.61% (inactive)
26 | CC1CCCCN1S(=O)(=O)c1ccc(F)c(C(=O)Nc2ccccc2C(F)(F)F)c1 (centres undefined) | 0.192% (inactive)
27 | CCn1cc(C(=O)NCc2ccc3c(c2)OCO3)c2cc(OC)c(OC)cc2c1=O | -0.995% (inactive)
28 | Cn1c(C(=O)NCCCN2CCN(c3cccc(Cl)c3)CC2)cc2c(=O)n(C)c3ccccc3c21 | 60.1% (active)
29 | Nc1c(C(=O)c2cccs2)sc2nsc(SCCN3CCCCC3)c12 | 52.2% (active)
30 | O=C(CN1CCN(S(=O)(=O)c2cc(Cl)ccc2Cl)CC1)c1ccc(O)c(O)c1 | 57.8% (active)
31 | Cc1ccc(-n2c(=O)c3cccnc3n2CC(=O)NCc2ccc(F)cc2)cc1C | 0.0353% (inactive)
32 | Cn1c(=O)cc(OCC(=O)N2CCN(c3ccccc3)CC2)c2ccccc21 | 0.681% (inactive)
33 | CC(=C1C(=O)c2ccccc2C1=O)N1CCN(c2ccccn2)CC1 | 62.2% (active)
34 | CNCC(O)CN1CCN(c2ccccc2OC)CC1 (centres undefined) | 0.328% (inactive)
35 | COc1ccccc1CN1CCC(CNC(=O)c2cnn(-c3ccccc3Cl)c2C2CCN(C(=O)OC(C)(C)C)CC2)CC1 | 3.36% (inactive)
36 | Cc1ccc(Nc2ccc3cc(S(=O)(=O)N4CCCCC4)ccc3n2)cc1F | 0.936% (inactive)
37 | CCCCc1nn2c(=O)cc(COC(=O)c3ccc(NC(=O)c4ccccc4C)cc3)nc2s1 | 8.52% (inactive)
38 | C=Cc1ccc(Cn2c(C(=O)OC)cc3sc(C)cc32)cc1 | 0.446% (inactive)
39 | Cc1nn(C)cc1N1C(=O)c2cccc3c(N)ccc(c23)C1=O | 74% (active)
40 | COc1ccc(CN2CC(C(=O)NCCN3CCN(c4ccccc4F)CC3)CC2=O)cc1 (centres undefined) | 0.792% (inactive)
41 | COc1cc(OC)c(NC(=O)c2cc(S(=O)(=O)N3CCCC3)cn2C)cc1Cl | 2.37% (inactive)
42 | Cc1cc(C)n2nc(C(=O)N3CCN(Cc4ccc5c(c4)OCO5)CC3)nc2n1 | 40.9% (active)
43 | COc1ccc(OC)c(C(=O)c2coc3ccc(O)c(CN4CCOCC4)c23)c1 | 0.863% (inactive)
44 | COc1cc(OC)c(N(C)C(=O)c2cc3c(=O)oc4ccccc4c3s2)cc1Cl | 0.129% (inactive)
45 | O=C(/C=C/c1ccccc1)N1CCN(Cc2cc(=O)n3nc(-c4ccccc4F)sc3n2)CC1 | 0.305% (inactive)
46 | COC(=O)c1ccc(NC(=O)c2cnn(-c3ccc(Cl)cc3)c2C2CCN(C(=O)OC(C)(C)C)CC2)cc1 | -0.0655% (inactive)

Row | Compound | activation
47 | Cc1cc(F)ccc1NC1(c2ccccc2)C(=O)c2ccccc2C1=O | -1.91% (inactive)
48 | COc1ccc(-c2nn3c(=O)cc(CN4CCN(C(=O)c5ccc(OC)c(OC)c5)CC4)nc3s2)cc1 | 0.0582% (inactive)
49 | CC(CCc1ccccc1)NC(=O)c1cnc(Cl)c(Cl)c1 (centres undefined) | -0.256% (inactive)
50 | COC(=O)CN1C(=S)N(c2ccccc2)C(=O)C1CC(=O)Nc1ccc(Cl)cc1 (centres undefined) | -0.464% (inactive)
51 | O=[N+]([O-])c1ccc(C=Nc2ccc(Cl)cc2Cl)s1 | 33.6% (active)
52 | CCC1(c2ccccc2)NC(=O)N(CC(=O)c2ccc3c(c2)OCO3)C1=O (centres undefined) | 0.171% (inactive)
53 | COc1cc(OC)cc(C(=O)N[C@H](C(=O)Nc2nc3ccccc3[nH]2)C(C)C)c1 | 0.237% (inactive)
54 | Cc1ccccc1NC(=O)c1cc2c([nH]c1=O)CC(C)(C)CC2=O | 0.0984% (inactive)
55 | O=S(=O)(c1ccc(OCC(O)CN2CCN(c3ccccc3Cl)CC2)cc1)N1CCOCC1 (centres undefined) | -0.884% (inactive)
56 | O=C(NCCCN1CCCCCC1)C1CC(=O)N(C2CCCC2)C1 (centres undefined) | 0.131% (inactive)
57 | CCN(CC)c1ccc2oc(=O)c(C)nc2c1 | 33.2% (active)
58 | CCC(=O)Nc1cccc(C(=O)OCc2cc(=O)n3nc(CC)sc3n2)c1 | 3.26% (inactive)
59 | COc1ccccc1-c1noc(-c2ccc(NCc3ccccc3)c([N+](=O)[O-])c2)n1 | -0.924% (inactive)
60 | N#C/C(=C/c1ccc(N2CCCCC2)o1)C(=O)NCCc1c[nH]c2ccccc12 | 38.7% (active)
61 | CC(C)CCN1CCN(Cc2cn[nH]c2C2CCCCC2)CC1CCO (centres undefined) | 71.9% (active)
62 | O=c1cc(CCl)nc2scc(-c3ccccc3)n12 | 39.4% (active)
63 | Cc1cccc(S(=O)(=O)c2cn(Cc3ccccc3)c3cc(N4CCOCC4)c(F)cc3c2=O)c1 | -0.108% (inactive)
64 | O=C(C(c1ccccc1)c1ccccc1)N1CCN(CC(O)COc2ccccc2)CC1 (centres undefined) | -0.117% (inactive)
65 | O=CN1CCN(C(=O)c2ccc(Br)o2)CC1 | 0.34% (inactive)
66 | CCCc1nc2c(c(=O)c3ccccc3n2C)c(=O)n1C1CCCCCC1 | 38.8% (active)
67 | CC1=CC2=NC(=O)/C(=C/c3coc4ccccc4c3=O)C(=N)N2O1 | 49.9% (active)
68 | OCC1(Cc2ccccc2)CCN(Cc2cc3ccccc3o2)CC1 | 58.8% (active)
69 | Cc1ccc(O)c(-c2cc(C(=O)NCc3ccccc3)[nH]n2)c1 | 0.766% (inactive)

Row | Compound | activation
70 | O=C1Nc2ccccc2/C1=C/c1ccnc2ccccc12 | 1.57% (inactive)
71 | Cc1cccc(CC(=O)N2CC(=O)Nc3ccc(F)cc3C2c2ccccc2)c1 (centres undefined) | -0.521% (inactive)
72 | COc1cccc(CNc2nccn(-c3ccc(OC)c(OC)c3)c2=O)c1 | 0.433% (inactive)
73 | O=C(/C=C(O)/C=C/c1ccc(O)cc1)/C=C/c1ccc(O)cc1 | 57.4% (active)
74 | COc1ccc(CNC(=O)C(C)NCc2ccccc2Cl)cc1 (centres undefined) | -0.182% (inactive)
75 | c1cnc(N2CCN(c3ccc4ccccc4n3)CC2)nc1 | 0.566% (inactive)
76 | COc1ccccc1-c1ccnc2[nH]n(-c3ccccc3)c(=O)c12 | -0.0633% (inactive)
77 | O=C(CCC1CCCN(C(=O)Cc2ccc(F)cc2)C1)N1CCN(c2ccccn2)CC1 (centres undefined) | 0.424% (inactive)
78 | CN(C)C(=O)c1nc2ccc(Cl)cn2c1CN1CCN(c2ncccn2)CC1 | 5.69% (inactive)
79 | CCCN(CCC)c1nc2c(C)cccn2c(=O)c1/C=C1/SC(=S)N(Cc2ccco2)C1=O | 9.37% (inactive)
80 | Cc1c(NC(=O)c2cc(=O)c3ccccc3o2)c(=O)n(-c2ccccc2)n1C | 0.0233% (inactive)
81 | CN1c2ccc(Cl)cc2-c2nc(SCC(=O)Nc3cc(F)ccc3F)ncc2S1(=O)=O | 0.0638% (inactive)
82 | O=C(CCCNS(=O)(=O)c1cccc2nsnc12)NCCN1CCN(c2ccccc2F)CC1 | 24.7% (inactive)
83 | Cc1cccn2c(=O)c(/C=C(\C#N)C(N)=O)c(N3CCCCCC3)nc12 | -0.181% (inactive)
84 | O=C(c1ccco1)N1CCN(CCOc2ccccc2)CC1 | 74.5% (active)
85 | CN1C(=O)c2[nH]nc(-c3ccc(F)cc3)c2C1c1ccccn1 (centres undefined) | 1.23% (inactive)
86 | Fc1ccc(-c2nc(Nc3cccc(Cl)c3)nc3c2COc2ccccc2-3)cc1 | -1.77% (inactive)
87 | O=C1N(Cc2ccccc2)c2ccc(Cl)cc2C1(O)c1c[nH]c2ccccc12 (centres undefined) | 0.529% (inactive)
88 | Cc1ccccc1NC(=O)Cn1c(=O)n(Cc2ccco2)c(=O)c2ccc(C(=O)NC3CCCC3)cc21 | 0.581% (inactive)
89 | Cc1ccc2c(=O)oc(N(C)C)nc2c1 | -0.369% (inactive)
